ELG1 DNA repair = blocks ELG1-dependent DNA repair in HEK293T cells; HEK293T ELG1-luciferase reporter, luminescence, 16 h; DNA damage induced by 5-fluorouridine; Potency, µM (highest dose often 46.1 µM), actives largely listed as inhibitors; hit rate 2.3% among 330,000; further: nearly all actives have a fitted effect of over 55% in size
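Overnight (16 hr) co-exposure of 2,000 cells/well to 5-fluorouridine and compound at 37 °C preceded detection. Luciferase was quantified via ONE-Glo luminescence; loss of signal denotes inhibition.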
KB-V1 MDR tox = kills drug-selected multidrug resistant KB-V1 cells; KB-V1 MDR cells viability, CellTiter-Glo, 72 h; Potency, µM (highest dose often 46.1 µM), usual class: cytotoxic; hit rate 3.4% among 400,000; further: nearly all actives have a fitted effect of over 60% in size
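Cytotoxicity toward P-gp-expressing KB-V1 cells was determined as loss of CellTiter-Glo luminescence after 72 h at 37 degrees C. Compounds were tested in quantitative HTS format across a concentration range, with curves fitted to normalized data.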
MCF10A rerep = induces DNA re-replication in MCF 10a normal breast cells. Potency, µM (highest dose often 46.1 µM), most hits filed as activators. hit rate 2.9% among 350,000. MCF 10A DNA re-replication, Hoechst nuclear intensity, 48 h; further: nearly all actives have a fitted effect of over 50% in size
SW480 rerep = induces DNA re-replication in SW480 colon adenocarcinoma cells; SW480 DNA re-replication, Hoechst DNA content imaging, 48 h; hit rate 1.8% among 340,000; Potency, µM (titrated, usually from 46.1 µM), most hits filed as activators; AID 624297; further: nearly all actives have a fitted effect of over 55% in size
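Compounds, transferred as 23 nL by pin tool, were incubated with cells for 48 hr; DNA content per nucleus was then quantified by Hoechst staining and fluorescence plate imaging.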
KB-3-1 cytotox = KB-3-1 parental cell cytotoxicity. Potency, µM (highest dose often 46.1 µM), actives largely listed as cytotoxic. hit rate 1.4% among 400,000. KB-3-1 viability, CellTiter-Glo ATP luminescence, 72 h; further: nearly all actives have a fitted effect of over 60% in size
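Parental KB-3-1 adenocarcinoma cells in phenol-red-free DMEM with 10% FBS were pin-treated with compounds at several concentrations, incubated 72 h at 37 °C, and viability read by CellTiter-Glo luminescence; concentration-effect curves were fitted after normalization.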
A number is an active result; - = inactive; ? = inconclusive; . = no result given; [ ] = remark or other dose. In the library only some 8.1% were active in any assay of this set; here they are far more common. The call rests on the fitted dose curve; in most records, active means well fitted curve in the direction sought with a large enough effect; inconclusive means small, poorly fitted or top-dose-only effect, or another doubt; inactive means no such curve, though single readings can be large; an effect the other way counts as inactive or inconclusive.

SMILES	ELG1 DNA repair	KB-V1 MDR tox	MCF10A rerep	SW480 rerep	KB-3-1 cytotox
C#CCOCCOCCOCCNc1nc(N2CCOCC2)nc(N2CCN(C(=O)[C@H](C)n3cc(CCC(=O)O)nn3)CC2)n1	.	-	-	-[9.22 µM]	-
Cc1cc(C(=O)c2ccc(Cl)cc2)c(NC(=O)CCl)s1	-	?	21µM	?	?
C=CCn1c(SCc2ccccc2Cl)nnc1-c1sc2nc(C)cc(C)c2c1N	21µM	-	10µM	18µM	-
O=C(O)C1(O)C[C@@H](O)C(O)[C@H](O)C1 (some centres not stated)	.	-	-	?	-
Cc1ncc(CO)c(/C=N/NC(=O)c2ccc(O)cc2)c1O	-	-	-	.	-
COC(=O)c1ccc2nc(-c3ccc(Cl)cc3)c(CC3CCCCC3)n2c1	.	16.4µM	.	.	?
COc1ccc(/C=C2\SC(=O)N(CCNC(=O)C3CCN(S(=O)(=O)c4cccs4)CC3)C2=O)cc1	?	14.6µM	-	-	-
CC(OC(=O)CNC(=O)c1sc2ccccc2c1Cl)c1ccccc1 (configuration not stated)	-	-	-	-	-
CNc1c(Cl)cc(C=O)cc1Cl	.	-	.	.	?
Cc1c(CNC(=O)c2nn3c(c2Cl)NC(c2ccccc2)CC3C(F)(F)F)cnn1C (configuration not stated)	-	21µM	-	-	-
CSCC[C@H](NC(=O)CC(C)(C)C)c1nc2ccccc2[nH]1	-	-	?	-	-
CCOC(=O)N1CCc2c(sc3c2C(=O)NC(c2cc(OC)c(OC)c(OC)c2)N3)C1 (configuration not stated)	.	-	.	.	16.4µM
Cc1nc(NCCN2CCOCC2)c2oc3ccccc3c2n1	-	-	-	-	-
C[C@@H]1CN([C@@H](C)CO)C(=O)CCCn2cc(nn2)CO[C@H]1CN(C)S(=O)(=O)c1cccc(C#N)c1	.	-	.	.	-
C=C1C=C(C(F)F)n2ncc(C(=O)NCc3ccccc3)c2N1	.	-	.	.	-
CNC(=O)c1oc(-c2ccccc2)nc1C	-	-	-	-	-
Cc1nc(-n2nc(C)c(CCC(C)C)c2C)sc1C(=O)Nc1cccc(Cl)c1C	.	-	.	.	-
CCOC(=O)Cc1csc(/N=C/c2c(O)n(-c3ccc(C)c(C)c3)c(=O)c3ccccc23)n1	-	10µM	?	-	?
Cc1cc(C)n(-c2nc3ccccc3nc2N2CCCC2)n1	-	13µM	-	-	-
CCc1nc(SCC(=O)N2CCCc3ccccc32)c2oc3ccccc3c2n1	?	10µM	16µM	-	?
O=C(CCCc1ccccc1)NC(c1ccco1)c1cc(Cl)c2cccnc2c1O (configuration not stated)	.	-	.	.	?
O=C(CSc1nnnn1-c1ccc2c(c1)OCO2)NCc1ccccc1	-	12µM	-	16µM	7.3µM
CN(c1ccc(C(=O)N2CCCCCC2)cc1)S(=O)(=O)c1ccc(Cl)cc1	?	23.1µM	-	-	-
CCC(C)CN1C(=O)CN(S(C)(=O)=O)CC1(C)C(=O)NCc1ccccc1 (configuration not stated)	.	-	.	.	-
CC(=O)NC1=NN(C(C)=O)C(C)(c2cccs2)S1 (configuration not stated)	-	-	1.3µM	12µM	?
SMILES	ELG1 DNA repair	KB-V1 MDR tox	MCF10A rerep	SW480 rerep	KB-3-1 cytotox
c1ccc(CNc2nc(-c3ccccn3)nc3ccccc23)cc1	-	-	-	-	16µM
CC(O)(c1cccnc1)c1nc(-c2cccc(C(F)(F)F)c2)cs1 (configuration not stated)	.	-	.	.	-
COc1cc(CN(C)Cc2cc(=O)n3ccsc3n2)ccc1OC(F)F	13µM	13µM	-	?	-
O=C1CSC2(C(=O)N(Cc3ccccc3F)c3ccccc32)N1c1ccc(F)cc1 (configuration not stated)	.	16.4µM	.	.	?
COc1cccc(-c2cc(C(F)(F)F)c3c(N)c(C#N)sc3n2)c1	-	.	.	.	.
COc1cccc(OC)c1C(=O)Nc1nc2c(s1)CCc1ccccc1-2	.	-	.	.	-
O=c1[nH]c(=O)c2[nH]c(=O)[nH]c2[nH]1	.	.	-	-	.
Cc1cccc(OCC(=O)NCc2cc(C)nc3ccccc23)c1	15µM	-	-	-	-
CC1=CC(C)C2(COC(c3ccc[n+](C)c3)OC2)C(C)C1 (configuration not stated)	6.5µM	-	?	-	?

Source: PubChem (National Center for Advancing Translational Sciences (NCATS))
